Data taken from the supplement of paper PMC6555819.

What was measured:
Experiment in all cases: PBM binding z-score (relative to random genomic background probes); higher = stronger binding; sequences stand for … in GC…GCGATTGACAGCGTAGAATGAAGG
[1] = tested on: PPARg:RXRa IVT, anti-PPARg (NR concentration 270 nM, RXRa partner concentration 90 nM)
Method in brief: (§1)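 For binding z-scores, the reference was random background probes on custom Agilent 4×180K protein-binding microarrays. These arrays were incubated 1 h with ligand-free nuclear receptor dimers in PBS pH 7.4, 2% milk, 0.02% Triton X-100, 1 mM DTT, 0.2 mg/mL BSA and 0.4 mg/ml salmon testes DNA. Fluorescence was scanned after antibody detection of each partner (one per run) and regression-normalized.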

[2] = tested on: PPARg DBDmut:RXRa IVT, anti-PPARg (DBD mutation: PPARg1 K132A/R137A, NR concentration 270 nM, RXRa partner concentration 90 nM)
Method in brief: as §1

[3] = tested on: PPARg DBDmut IVT, anti-PPARg (DBD mutation: PPARg1 K132A/R137A, NR concentration 270 nM)
Method in brief: as §1

[4] = tested on: PPARg homodimer (NR concentration 180 nM)
Method in brief: as §1

[5] = tested on: PXR:RXRa (NR concentration 270 nM, RXRa partner concentration 90 nM)
Method in brief: as §1

[6] = tested on: PXR homodimer (NR concentration 270 nM)
Method in brief: as §1

[7] = tested on: RARa:RXR (NR concentration 270 nM, RXRa partner concentration 90 nM)
Method in brief: as §1

[8] = tested on: RARa homodimer (NR concentration 270 nM)
Method in brief: as §1

[9] = tested on: RARb:RXRa (NR concentration 270 nM, RXRa partner concentration 90 nM)
Method in brief: as §1

[10] = tested on: RARb homodimer (NR concentration 270 nM)
Method in brief: as §1

[11] = tested on: RARg:RXRa (NR concentration 270 nM, RXRa partner concentration 90 nM)
Method in brief: as §1

[12] = tested on: RARg homodimer (NR concentration 270 nM)
Method in brief: as §1

[13] = tested on: RXRa DBDmut IVT, anti-RXR (DBD mutation: RXRa K156A/R161A, NR concentration 90 nM)
Method in brief: as §1

[14] = tested on: RXRa homodimer (NR concentration 180 nM)
Method in brief: as §1

[15] = tested on: THRa:RXRa (NR concentration 90 nM, RXRa partner concentration 90 nM)
Method in brief: as §1

[16] = tested on: THRa homodimer (NR concentration 90 nM)
Method in brief: as §1

[17] = tested on: VDR homodimer (NR concentration 270 nM)
Method in brief: as §1

Sequence | PBM binding z-score [1] | PBM binding z-score [2] | PBM binding z-score [3] | PBM binding z-score [4] | PBM binding z-score [5] | PBM binding z-score [6] | PBM binding z-score [7] | PBM binding z-score [8] | PBM binding z-score [9] | PBM binding z-score [10] | PBM binding z-score [11] | PBM binding z-score [12] | PBM binding z-score [13] | PBM binding z-score [14] | PBM binding z-score [15] | PBM binding z-score [16] | PBM binding z-score [17]
ACTTAAGGGTCAACGAGGTTATAGCACGCGTATA | 4.06 | 2.52 | 3.33 | 4.43 | 6.26 | 6 | 6.74 | 2.01 | 5.29 | 4.31 | 6.9 | 6.85 | 3.8 | 7.56 | 4.4 | 1.07 | 5.42
TGTCAACGTTCAAAGGTAACGTAAGTATCCACAC | 1.78 | 0.941 | 0.758 | 0.252 | 0.578 | -0.0241 | 1.36 | 0.107 | 1.46 | 1 | 1.28 | 1.09 | -0.465 | 1.27 | 1.46 | -0.221 | -0.0342
ATCGAAAGGTCGACGCGGTGAGTATACACCGTTT | 1.36 | 0.788 | 0.177 | 1.39 | 2.07 | -0.368 | 3 | 0.192 | 3.72 | 2.45 | 4.07 | 4.09 | 1.12 | 3.83 | 1.97 | -0.506 | 0.391
TCTCGGAGGAAACGAAAGGTCAGAGCTCGACATC | 0.961 | -0.0511 | -0.298 | 2.23 | 3.7 | 0.181 | 4.48 | 1.31 | 3.73 | 4.28 | 4.03 | 3.59 | 0.822 | 4.07 | 2.59 | 0.0929 | 0.612
CGAACAAGGTCATTGACAGGACAGTGAATAGTAA | 4.81 | 1.05 | 0.903 | 2.11 | 4.12 | 1.79 | 4.28 | 1.42 | 5 | 3.92 | 6.27 | 5.95 | 4.45 | 5.53 | 3.96 | 2.16 | 3.2
CCTTACGGGTCACTGACAGGTTATAGCGTTTGGA | 3.67 | -0.0392 | -0.319 | 2.56 | 3.48 | 0.179 | 3.97 | 0.964 | 3.88 | 3.34 | 5.75 | 4.55 | 1.73 | 5.06 | 2.76 | 0.417 | 1.2
CGAACGAGGTCATGAGTTGATAGCAAATGCCGAT | 6.46 | 1.73 | 1.44 | 2.84 | 5.17 | 0.602 | 5.48 | 0.273 | 5.23 | 3.94 | 6.18 | 6.02 | 4.6 | 6.87 | 4.26 | 3.07 | 4.41
CCTTACGGGTTACTCCAGGTTATAGCATCGGAGT | 0.994 | 0.298 | -0.838 | 0.398 | 2.52 | 0.558 | 1.68 | 0.599 | 1.02 | 0.561 | 0.987 | 0.779 | -0.0626 | 1.26 | 4.49 | 0.236 | 0.487
